# Screening results as filed in PubChem.
# MARV entry inh – qHTS for inhibitors of binding or entry into cells for Marburg Virus | 300,000 tested, 1.8% active | Marburg virus pseudotyped entry inhibition, cell reporter | Potency, µM (titrated, usually from 37.8 µM), actives largely listed as inhibitors; calls by dose curve; tested in HEK293 cells
# Pf growth 48h – Primary qHTS for delayed death inhibitors of the malarial parasite plastid, 48 hour incubation; P. falciparum luciferase growth in erythrocytes, 48 h; Potency, µM (series often up to 28.7 µM), hits mostly inhibitors; 310,000 tested, 5.9% active; AID 504832, 2011
#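 Luminescence readout; reporter = integrated firefly luciferase in P. falciparum. RBC culture at 2% hematocrit, 0.1% parasitemia final, 37 C/5% CO2; decreased signal taken as growth inhibition.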
# Lassa entry inh – qHTS for Inhibitors of binding or entry into cells for Lassa Virus | AID 540256, 2011 | 300,000 tested, 1.2% active | Lassa virus pseudotype entry inhibition, cell reporter | Potency, µM (doses to about 37.9 µM), actives largely listed as inhibitors; calls by dose curve; tested in HEK293 cells; also: nearly all actives have a fitted effect of over 50% in size
# HCV inh – qHTS Assay for Inhibitors of Hepatitis C Virus (HCV); Huh7.5.1 HCVcc-Cre infection, luciferase reporter, 44 h; Potency, µM (doses to about 41.8 µM), hits mostly inhibitors; 340,000 tested, 3.4% active; AID 651820, 2012
#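 Infectious HCV cell culture screen: compound-treated cells (1,000/well, pre-plated 4 h) are infected with HCVcc-Cre at roughly 0.5 moi and grown 44 h. Infection is quantified by luciferase signal after 15 min substrate incubation at room temperature.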
# HCMV inh – qHTS Assay for inhibitors of the human cytomegalovirus (HCMV); HFF cells, HCMV-luciferase reporter, 72 h; stronger effect = lower value; activity change, negative = inhibition, % at 57.5 µM; 410,000 tested, 4.5% active; AID 1259415, 2018; in the data active = activity change below about -60%; inconclusive = no clear call, values can overlap the other calls; inactive = above about -39%
#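 After 16 h attachment at 37C, HFF cells received test compound and HCMV-luciferase (1 PFU/cell); reporter luminescence read 72 h later, data normalized against buffer-only and known inhibitor Salinomycin.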
# Pf growth 96h – Primary qHTS for delayed death inhibitors of the malarial parasite plastid, 96 hour incubation; P. falciparum luciferase reporter growth, 96 h; 320,000 tested, 6.9% active; Potency, µM (highest dose often 28.7 µM), usual class: inhibitors
#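 Compounds incubated with erythrocytes infected by luciferase-expressing P. falciparum (2% hematocrit, 0.05% parasitemia final) for 96 hours, 37 C in 5% CO2. Growth inhibition scored as decreased luciferase luminescence.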
# A number is an active result; i = inactive; ? = inconclusive; nt = not tested or not shown; + = active, no number; [ ] = remark or other dose. Compounds with a hit are over-represented: about 14% of the library has one in this group of screens. Unless noted, calls follow the shape of the dose curve; as a rule, active = well fitted inhibition curve with a large enough effect; inconclusive = small, poorly fitted or top-dose-only effect, or another doubt; inactive = no such curve, though single readings can be large or run the other way.
SMILES,MARV entry inh,Pf growth 48h,Lassa entry inh,HCV inh,HCMV inh,Pf growth 96h
COC(=O)c1c(-c2ccc(OC)cc2)sc2ccc(N3CCOCC3)cc12,nt,nt,nt,13µM,?,nt
O=C(Nc1cccc(S(=O)(=O)N2CCOCC2)c1)c1cccc(S(=O)(=O)N2CCCCC2)c1,?,?,i,i,i,?
CC(=O)C1=C(C)N(Cc2ccccc2)C(=O)N[C@@H]1c1cccc(C(F)(F)F)c1,?,?,i,i,i,?
COC(=O)[C@@]1(Cc2ccc(OC)cc2)[C@H]2c3cc(C(=O)N(C)C)n(Cc4c(CO)[nH]cc(C)c4=O)c3C[C@H]2CN1C(=O)c1ccccc1,nt,nt,nt,i,i,nt
C[C@@H]1O[C@@H](O[C@H]2C[C@@H](O)[C@]3(CO)[C@H]4[C@H](O)C[C@]5(C)[C@@H](C6=CC(=O)OC6)CC[C@]5(O)[C@@H]4CC[C@]3(O)C2)[C@H](O)[C@H](O)[C@H]1O,0.065µM,?,0.046µM,2.2µM,nt,i
CC(CCc1ccccc1)NC(=O)COC(=O)c1ccc(S(C)(=O)=O)c([N+](=O)[O-])c1 (centres undefined),?,i,?,?,-98.5,i
O=C(Nc1ccc(OCc2cc(=O)n3c4c(sc3n2)CCCC4)cc1)c1ccc(F)cc1,i,nt,i,nt,i,nt
CC(=O)Nc1cccc(NS(=O)(=O)Cc2ccc(Cl)cc2)c1,i,i,i,i,-66.0,14.7µM
O=C(CN(Cc1ccc(F)cc1)C(=O)c1ccco1)NCc1ccc(F)cc1,i,i,?,i,i,i
O=C(NCc1ccco1)c1cccc(Nc2nc3ccc(Br)cc3[nH]2)c1,nt,12µM,nt,i,i,13µM
Cc1ccc2[nH]c3c(=O)n(CC(=O)NCCCN4CCN(c5ccc(F)cc5)CC4)ncc3c2c1,i,i,i,i,i,?
Cc1cccc(OCCCCCN2CCOCC2)c1,i,i,i,i,i,?
CC(=O)OC1CC2(O)C3CCC4CC(O)CCC4(C)C3CCC2(C)C1C1=CC(=O)OC1 (centres undefined),?,nt,?,?,-97.0,nt
CC(C)S(=O)(=O)c1csc(C(=O)Nc2ccc(F)cc2)c1N,?,i,?,3.2µM,i,i
CCOc1ccc(NC(=O)CN(C)C(=O)c2cccnc2Sc2ccccc2Cl)cc1OCC,i,?,i,?,?,i
COc1ccc2c(c1)[C@@H](NC(=O)c1c(C)noc1C)[C@H](C)[C@@H](c1ccccc1)N2C(=O)NC(C)C,nt,nt,nt,nt,i,nt
O=C(Nc1ccccc1)Nc1ncc([N+](=O)[O-])s1,?,i,7.1µM,?,-98,i
CC(C)NC(=O)NC(=O)COc1ccc(Br)cc1Br,6.5µM,i,7.3µM,?,i,i
CCOc1ccc(CCNC(=O)Cc2ccc(NC(=O)N3CCSc4ncccc43)cc2)cc1,nt,nt,i,nt,?,nt
COC(=O)C[C@H]1C=C[C@@H](NC(=O)Nc2c(C)noc2C)[C@@H](CO)O1,nt,nt,nt,nt,i,nt
CC(=O)N1CCc2cc(S(=O)(=O)N3CCc4ccccc4C3)ccc21,i,nt,i,i,i,?
CC(Oc1ccc(F)cc1)C(=O)Nc1cc(S(=O)(=O)N2CCCCC2)ccc1N1CCOCC1 (centres undefined),?,8.28µM,?,?,i,9.28µM
O=C(C(=O)N1CCN(C(=O)c2ccco2)CC1)c1cc2ccccc2o1,nt,nt,nt,nt,i,nt
O=C(c1ccc(Cl)cc1)C1CCN(Cc2ccccc2)CC1,nt,i,nt,i,i,?
CCOC(=O)C1=C(C)NC(C)=C(C(=O)OCC)C1C(=O)OCC(=O)NCc1ccc(F)cc1,nt,nt,nt,3.5µM,i,nt
SMILES,MARV entry inh,Pf growth 48h,Lassa entry inh,HCV inh,HCMV inh,Pf growth 96h
COC(=O)[C@@]12CCCCN1[C@H](c1ccc(-c3ccc(F)cc3)cc1)[C@@H]1C(=O)N(C)C(=O)[C@@H]12,nt,?,nt,i,i,13µM
CSc1nsc(N/N=C/c2ccccc2)c1C#N,i,i,i,i,i,?
COc1ccc(OC)c(C(=O)Cn2c3[n+](c4ccc(C(F)(F)F)cc42)CCCCC3)c1,i,?,i,i,i,0.522µM
CC(=O)c1cccc(NC(=O)COC(=O)c2ccc(S(C)(=O)=O)c([N+](=O)[O-])c2)c1,nt,?,nt,5.01µM,i,?
CCOC(=O)c1cnc2c(OC)cccc2c1N1CC(C)CC(C)C1 (centres undefined),nt,i,nt,13µM,?,?
O=C(Nc1cc(S(=O)(=O)N2CCCCC2)ccc1N1CCOCC1)c1ccc(F)cc1,?,?,i,i,i,?
Cc1n(Cc2ccccc2)c2ccccc2[n+]1Cc1ccccc1,?,1.31µM,?,i,?,i
O=C(N/N=C/c1ccc(F)cc1)c1cc(-c2ccc3c(c2)OCO3)n[nH]1,i,i,8.91µM,?,i,i
CC(C)(C)n1nc(-c2ccc(Cl)cc2)c2c(N)ncnc21,?,12µM,?,i,?,3.7µM
Cn1nnnc1Sc1ncnc2scc(-c3ccc(-c4ccccc4)cc3)c12,nt,nt,nt,nt,-97.2,nt
O=c1c2sc3ccccc3c2n(Cc2ccc(F)cc2)c(=O)n1Cc1ccccc1,i,nt,i,nt,i,nt
N/C(=N/O)c1ccccc1N1CCC(Cc2ccccc2)CC1,nt,i,nt,i,-91,?
CC1CCN(CCCCOc2cccc(Br)c2)CC1,?,?,?,?,i,2.62µM
CC(C)(C)c1ccc(OCc2ccc(C(=O)N/N=C/c3ccc(O)c(O)c3)cc2)cc1,?,?,?,5.62µM,i,?
Nc1nonc1-n1nnc(C(=O)N/N=C/c2cccc(Cl)c2)c1-c1ccc2c(c1)OCO2,i,0.074µM,i,i,+,0.033µM
N#Cc1c(-c2ccc(C(F)(F)F)cc2)cc(-c2ccccc2)[nH]c1=S,?,i,i,i,-60,?
O=S(=O)(O)c1ccc(Cl)c(Cl)c1,i,nt,i,i,i,nt
CCc1ccccc1-n1ncc(C(=O)Nc2ccccc2OC)c1C,?,12µM,?,i,i,13µM
CCN1C[C@@H]2[C@@H]3C(=O)N(Cc4ccccc4)C(=O)[C@@H]3[C@](Cc3ccccc3)(C1=O)N2C(=O)c1ccc(Cl)cc1,nt,nt,nt,i,-69,nt
CN(C)c1ccc2c(O)cc(=O)n(C)c2c1,?,i,i,i,i,5.2µM
COc1ccc(-c2c3c(nc4sc(C(=O)Nc5ccc(Cl)cc5)c(N)c24)CC(C)(C)CC3=O)cc1,i,nt,i,nt,i,nt
CCOC(=O)n1c(=O)oc2ccccc21,i,nt,i,i,-96,i
Clc1cccc(N2CCN(c3c4c(nc5nncn35)CCC4)CC2)c1,?,nt,i,nt,-64.8,nt
